Test results: PubChem BioAssay AID1159580 (chemical genetic matrix, 2015)
Several values for one entry are separate records, joined by “and”; a condition that tells them apart may be missing. Equal entries are not always repeated. Among all 5,500 compounds or so, about 2,000 (36%) were called active. Roughly 18% stayed inconclusive and do not appear here. No stated cut-off is given here; in the data, active means normalized growth mostly below about 0.91 (no sharp cut-off); inconclusive means no clear call, values can overlap the other calls; inactive means mostly above about 0.92. The list shows a part of the results.

Assay: chemical genetic growth profiling, strain panel (AID 1159580);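 further: tested at 20 µM; growth read once vehicle control cultures reached saturation at 30 °C; 1 = growth at the plate median or of vehicle wells; lower values mean less growth of the strain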
Details: S. cerevisiae deletion strains, growth OD

Measured: normalized growth

COc1ccc2c(c1)c(CC(=O)O)c(C)n2C(=O)c1ccc(Cl)cc1
inactive: locus YAL013W, strain DEP1, active compounds read low 1.01 | locus YAL021C, strain ccr4, active compounds read low 0.987 | locus YAL026C, strain drs2, active compounds read low 0.974 | locus YAL030W, strain snc1, active compounds read low 0.988 | locus YAL040C, strain CLN3, active compounds read low 0.997 | locus YBL061C, strain skt5, active compounds read low 0.959 | locus YBR009C, strain hhf1, active compounds read low 0.931 | locus YBR021W, strain FUR4, active compounds read low 1 | locus YBR023C, strain chs3, active compounds read low 0.969 | locus YBR171W, strain sec66, active compounds read low 0.967 | locus YBR229C, strain ROT2, active compounds read low 1 | locus YBR231C, strain swc5, active compounds read low 0.972 | locus YBR279W, strain paf1, active compounds read low 0.988 | locus YCL011C, strain gbp2, active compounds read low 0.921 | locus YCL016C, strain dcc1, active compounds read low 0.919 | locus YCL029C, strain bik1, active compounds read low 0.988 | locus YCL061C, strain MRC1 (second series), active compounds read low 1.01 | locus YCL061C, strain MRC1, active compounds read low 0.96 | locus YCL069W, strain vba3, active compounds read low 0.986 | locus YCR088W, strain abp1, active compounds read low 0.99 | locus YDL005C, strain med2, active compounds read low 0.973 | locus YDL035C, strain GPR1, active compounds read low 1.02 | locus YDL040C, strain nat1, active compounds read low 0.991 | locus YDL074C, strain BRE1, active compounds read low 1.02 | locus YDL101C, strain DUN1, active compounds read low 1.01 | locus YDL185W, strain tfp1, active compounds read low 0.973 | locus YDL192W, strain arf1, active compounds read low 0.998 | locus YDR001C, strain nth1, active compounds read low 0.978 | locus YDR069C, strain doa4, active compounds read low 1.01 | locus YDR101C, strain arx1, active compounds read low 1.02 | locus YDR137W, strain rgp1, active compounds read low 0.95 | locus YDR159W, strain sac3, active compounds read low 1.01 | locus YDR162C, strain NBP2, active compounds read low 0.995 | locus YDR195W, strain ref2 1.02 | locus YDR297W, strain sur2, active compounds read low 1.01 | locus YDR318W, strain mcm21, active compounds read low 0.979 | locus YDR334W, strain swr1, active compounds read low 0.981 | locus YDR335W, strain msn5, active compounds read low 0.991 | locus YDR363W, strain ESC2, active compounds read low 0.996 | locus YDR388W, active compounds read low 0.982 | locus YDR392W, strain spt3, active compounds read low 0.885 | locus YDR502C, strain sam2, active compounds read low 0.981 | locus YEL003W, strain gim4, active compounds read low 1 | locus YEL037C, strain rad23, active compounds read low 0.961 | locus YEL061C, strain CIN8 (second series), active compounds read low 0.979 | locus YEL061C, strain CIN8, active compounds read low 1 | locus YER002W, strain NOP16, active compounds read low 1.02 | locus YER015W, strain faa2, active compounds read low 0.976 | locus YER016W, strain bim1, active compounds read low 0.989 | locus YER110C, active compounds read low 0.986 | locus YER111C, strain swi4, active compounds read low 0.98 | locus YER155C, strain BEM2 (second series), active compounds read low 0.874 | locus YER155C, strain BEM2, active compounds read low 0.989 | locus YER167W, strain BCK2, active compounds read low 0.995 | locus YFR010W, strain ubp6, active compounds read low 0.975 | locus YGL078C, strain dbp3, active compounds read low 0.978 | locus YGL086W, strain mad1, active compounds read low 0.995 | locus YGL167C, strain pmr1, active compounds read low 0.983 | locus YGL173C, strain kem1, active compounds read low 0.985 | locus YGL227W, strain vid30, active compounds read low 0.976 | locus YGL240W, strain doc1, active compounds read low 1.01 | locus YGL248W, strain PDE1, active compounds read low 1.01 | locus YGL253W, strain hxk2, active compounds read low 0.993 | locus YGR135W, strain pre9, active compounds read low 0.963 | locus YGR252W, strain gcn5, active compounds read low 0.94 | locus YHR013C, strain ard1, active compounds read low 0.968 | locus YHR027C, strain rpn1, active compounds read low 0.981 | locus YHR030C, strain SLT2, active compounds read low 1.01 and 0.952 | locus YHR079C, strain IRE1 (second series), active compounds read low 0.987 | locus YHR079C, strain IRE1, active compounds read low 0.96 | locus YHR094C, strain hxt1, active compounds read low 0.975 | locus YHR129C, strain ARP1, active compounds read low 1.01 | locus YHR142W, strain chs7, active compounds read low 0.912 | locus YHR200W, strain rpn10, active compounds read low 0.99 | locus YIL066C, strain RNR3, active compounds read low 1 | locus YIL073C, strain SPO22, active compounds read low 0.987 | locus YIL125W, strain kgd1, active compounds read low 0.945 | locus YIR030C, strain dcg1, active compounds read low 0.986 | locus YJL092W, strain hpr5, active compounds read low 0.92 | locus YJL095W, strain BCK1 (second series), active compounds read low 0.996 | locus YJL095W, strain BCK1, active compounds read low 1 and 0.969 | locus YJL115W, strain asf1, active compounds read low 0.969 | locus YJL129C, strain trk1, active compounds read low 0.909 | locus YJL134W, strain LCB3, active compounds read low 0.997 | locus YJL154C, strain vps35, active compounds read low 0.989 | locus YJL164C, strain tpk1, active compounds read low 0.976 | locus YJL166W, strain qcr8, active compounds read low 0.977 | locus YJL168C, strain set2, active compounds read low 0.979 | locus YJL187C, strain SWE1 (second series), active compounds read low 1 | locus YJL187C, strain SWE1, active compounds read low 0.991 | locus YJR043C, strain POL32, active compounds read low 1.02 | locus YJR066W, strain TOR1, active compounds read low 0.911
